This is a sample that favours compounds with a hit; in the whole collection about 27% have one here.
sEH inh – soluble epoxide hydrolase (human) inhibition; AID 707; P34913; hit rate 0.34% among 91,000; inhibition, % at 2 µM; recombinant human sEH enzymatic activity assay; in the data active = inhibition above about 80%
CYP2C19 act – increases human CYP2C19 enzyme activity | activation factor at 5 µM | recombinant CYP2C19, luciferin-H EGE luminescence; stronger effect = higher value; 0 = fully inhibited enzyme, 1 = untreated enzyme | 96,000 tested, under 10 active | P33261;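 active = activation factor of at least 2 at 5 µM in the primary screen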;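 note: 0 = wells with 2.5 mM tranylcypromine and 1 = vehicle-only wells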
CYP2C19 inh – blocks human cytochrome P450 2C19; inhibition, % at 5 µM; hit rate 21% among 96,000; CYP2C19 Supersomes, luciferin-H EGE luminescence, 30 min; AID 778; P33261;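 active = CYP2C19 inhibition above a set limit at 5 µM in the primary screen, cut at about 50% in these data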;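 note: plate controls were negative control wells for no effect and 2.5 mM tranylcypromine positive control for full effect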
CYP2C9 activ – activators of human CYP2C9. P11712. recombinant CYP2C9, luciferin-H conversion, luminescence; stronger effect = higher value; factor 1 = untreated enzyme, 0 = blocked. activation factor at 5 µM. hit rate 1.4% among 96,000;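 active = activation factor of 2 or more for CYP2C9 at a 5 µM dose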;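 note: 0 = sulfaphenazole-blocked wells and 1 = vehicle-only wells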
Target sequence (P11712 whole entry, looked up): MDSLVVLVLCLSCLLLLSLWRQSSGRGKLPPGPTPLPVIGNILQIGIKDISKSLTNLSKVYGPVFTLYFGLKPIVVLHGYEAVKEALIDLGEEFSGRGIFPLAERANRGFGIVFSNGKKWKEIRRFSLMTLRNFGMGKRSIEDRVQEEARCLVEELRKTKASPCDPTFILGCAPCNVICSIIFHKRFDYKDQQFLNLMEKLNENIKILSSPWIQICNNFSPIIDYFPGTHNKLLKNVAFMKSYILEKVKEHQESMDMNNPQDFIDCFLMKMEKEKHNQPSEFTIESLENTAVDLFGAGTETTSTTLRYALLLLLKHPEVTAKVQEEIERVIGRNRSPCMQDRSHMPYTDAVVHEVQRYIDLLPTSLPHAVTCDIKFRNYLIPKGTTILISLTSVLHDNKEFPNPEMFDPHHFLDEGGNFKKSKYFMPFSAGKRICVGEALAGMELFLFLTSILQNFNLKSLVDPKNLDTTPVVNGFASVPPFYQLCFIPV
CYP2C9 inh – blocks human cytochrome P450 2C9 | P11712 | CYP2C9 Supersomes, luciferin-H conversion, luminescence | inhibition, % at 5 µM | hit rate 20% among 96,000;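 active = blocking of liver enzyme CYP2C9 beyond about 50% at 5 µM, limit read from the data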
sEH activator – soluble epoxide hydrolase (human) activation; hit rate 0.04% among 91,000; P34913; purified human sEH enzymatic activity, activator screen; activation, % at 2 µM; AID 717; in the data active = activation above about 37%
An asterisk follows results filed as active; / = no result given.

SMILES | sEH inh | CYP2C19 act | CYP2C19 inh | CYP2C9 activ | CYP2C9 inh | sEH activator
Cc1cc(C)nc(NC(=O)CSc2nnnn2-c2ccccc2)n1 | 15 | 0.5 | 52* | 1.5 | -45 | -14
C=CCn1c(=NC(=O)C2CC2)sc2cc(NC(C)=O)ccc21 | -3 | 0.6 | 41 | 0.8 | 20 | 6
C=CCn1c(=S)[nH]c2nc3c(cc2c1=O)CCCC3 | -1 | 1.1 | -6 | 1.2 | -20 | 1
CCC(C(=O)NCCN1CCN(C)CC1)n1c(C)c2cnn(-c3ccccc3)c(=O)c2c1C (stereo unspecified) | / | 0.8 | 20 | 0.8 | 19 | /
CCOc1ccc(NC(=O)c2ccc(F)c(S(=O)(=O)N3CCN(c4ccccn4)CC3)c2)cc1 | 86* | 1 | 0 | 1 | 4 | -86
CC(=O)Nc1c(C(=O)N2CCN(c3ncccn3)CC2)cnn1-c1ccccc1Cl | -9 | / | / | / | / | 8
Cn1c(=O)c(=O)n(C)c2cc(S(=O)(=O)N3CCN(c4cccc(C(F)(F)F)c4)CC3)ccc21 | -4 | 1.1 | -11 | 1.1 | -9 | 5
c1ccc(Nc2nc(N3CCOCC3)nc(N3CCOCC3)n2)cc1 | -2 | 0.6 | 40 | 0.6 | 35 | 2
O=Cc1ccc(N2CCCCCC2)cc1 | 9 | 0.1 | 89* | 0.7 | 30 | -8
CCc1noc(C)c1C(=O)Nc1sc(C(=O)N(C)C)c(C)c1C(=O)OC | 0 | 0.5 | 46 | 0.4 | 60* | 1
COc1ccc(Cc2nnc(SCC(=O)N3CCc4ccccc4C3)o2)cc1 | 8 | 0.9 | 12 | 0.8 | 17 | -10
CCOC(=O)N1CCN(C(=O)c2ccc3c(c2)N(CC)CCS3)CC1 | / | 1 | 4 | 0.2 | 78* | /
Cc1csc(N(C)C(=O)CSc2nnc(COc3cccc4ccccc34)o2)n1 | / | 0.8 | 20 | 1.3 | -32 | /
COc1ccc(CN2C(=O)c3ccccc3C(/C=N\OCc3ccc(C)cc3)C2=O)cc1 (stereo unspecified) | 10 | 0.5 | 47 | 0.3 | 73* | -9
Cc1c(O)c(CN2CCCC2)cc2c1oc(=O)c1ccccc12 | 6 | 0.4 | 57* | 1.5 | -51 | -7
COCC(C)NCc1ccc(C)cc1C (stereo unspecified) | -2 | 0.8 | 23 | 1.1 | -12 | 6
CC(=O)Nc1nc(-c2cccs2)cs1 | -9 | 0.7 | 31 | 0.5 | 54* | 5
Cc1noc(C)c1COC(=O)c1cccc(S(=O)(=O)N2c3ccccc3CC2C)c1 (stereo unspecified) | 15 | 0.4 | 59* | 0.2 | 80* | -14
O=C(OCn1ncc(Br)c(Br)c1=O)c1c(F)cccc1F | 6 | 0.2 | 83* | 0.6 | 38 | -4
CC(C)c1ccc(NC2(C#N)C(=O)Nc3ccccc32)cc1 (stereo unspecified) | 10 | 0.7 | 34 | 1.7 | -75 | -9
CC1=CC(c2ccccc2)n2nc(NS(=O)(=O)c3ccc(C)cc3)nc2N1 (stereo unspecified) | -7 | 1.1 | -8 | 0.8 | 24 | 3
Cc1ccc(NCc2nnc(SCC(=O)N(Cc3ccccc3)C(C)(C)C)o2)c(C)c1 | -2 | 0.7 | 32 | 0.6 | 43 | 1
O=C(CSc1nnc(-c2ccco2)n1-c1ccccc1)NCc1ccc2c(c1)OCO2 | 14 | 0.5 | 47 | 0.6 | 40 | -12
Cc1ccccc1S(=O)(=O)c1c(C)cc(-c2ccccc2)[nH]c1=O | -18 | 1 | -2 | 0.8 | 18 | 21
COCCN(CCOC)Cc1cc(=O)oc2cc3c(cc12)CCC3 | 1 | 0.2 | 77* | 0.5 | 49 | -2
c1ccc(-n2c(SCc3nc(-c4cccs4)no3)nnc2-c2ccco2)cc1 | / | 0.6 | 43 | 0.1 | 92* | /
CCOc1ccc(CNC(=O)C2CCN(S(=O)(=O)N3CCCC3)CC2)cc1OC | 33 | 1.1 | -6 | 1 | 2 | -32
COc1cc(C(=S)N2CCCC2)cc(OC)c1O | -14 | 0.4 | 61* | 1 | 5 | 10
Cc1ccccc1NC(=O)COC(=O)CN1C(=O)NC(C)(C)C1=O | -7 | 0.8 | 22 | 0.8 | 16 | 6

Source: PubChem
